{
  "source": "PubChem BioAssay AID686978",
  "about": "(National Center for Advancing Translational Sciences (NCATS), 2013)",
  "note": "In all, about 420,000 compounds went through this assay and about 64,000 (15%) were called active. Inconclusive results (about 27%) are left out. Calls follow the shape of the dose curve; as a rule, active = well fitted inhibition curve with a large enough effect; inconclusive = small, poorly fitted or top-dose-only effect; inactive = flat fitted curve, though single readings scatter. A selection follows. % is scaled to controls: 0 for no effect and ±100 for the full control effect; potency is read from the fitted curve at half-maximal effect.",
  "data": [
    {"test": "qHTS for Inhibitors of human tyrosyl-DNA phosphodiesterase 1 (TDP1): qHTS in cells in absence of CPT; also: nearly all actives have a fitted effect of over 55% in size", "conditions": "DT40 Tdp1-/- hTDP1 cells, no CPT, ATP luminescence, 48 h; activity change, negative = growth inhibition: at 46.2 µM (top of the series)", "outline": "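Compound effects on proliferation are scored in DT40 Tdp1-/-;hTDP1 cells in the absence of CPT. ATP levels (CellTiter-Glo luminescence) are recorded after a ≥48 hr, 37 °C incubation.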", "values": [
      {"smiles": "O=C(CCN1C(=O)[C@@H]2Cc3ccccc3CN2C1=O)NCCc1ccccc1", "activity change, negative = growth inhibition": "-4.81% (inactive)"},
      {"smiles": "CC(=O)N1c2ccc(S(=O)(=O)N3CCCC(C(=O)Nc4cccc(F)c4)C3)cc2CC1C", "note": "(stereo unspecified)", "Potency": "29.1 µM (active)"},
      {"smiles": "CCCS(=O)(=O)NC(=O)C1(C)CCCN(C(=O)c2cc(C)on2)C1", "note": "(stereo unspecified)", "activity change, negative = growth inhibition": "0.826% (inactive)"},
      {"smiles": "CCOc1ccc(NC(=O)C2CCN(C(=O)N3CCOc4ccccc43)CC2)cc1", "Potency": "20.6 µM (active)"},
      {"smiles": "Cc1cc(-c2ccccc2)nc(N2CCC(C(=O)NC34CC5CC(CC(C5)C3)C4)CC2)n1", "activity change, negative = growth inhibition": "-23.1% (inactive)"},
      {"smiles": "CC(Nc1nc(C(F)(F)F)nc2ccccc12)c1cccs1", "note": "(stereo unspecified)", "Potency": "20.6 µM (active)"},
      {"smiles": "O=C(Nc1cccc(C(F)(F)F)c1)c1cnccn1", "activity change, negative = growth inhibition": "9.25% (inactive)"},
      {"smiles": "CCOc1ccc(C(=O)NC(=S)Nc2ccc(NC(=O)C(C)C)cc2)cc1[N+](=O)[O-]", "activity change, negative = growth inhibition": "5.95% (inactive)"},
      {"smiles": "Cc1c(-c2cccc(NC(=O)C(C)(C)C)c2)nc2ncccn12", "activity change, negative = growth inhibition": "-3.43% (inactive)"},
      {"smiles": "O=C(CCCCn1c(=O)[nH]c2ccccc2c1=O)NCc1ccc2c(c1)OCO2", "activity change, negative = growth inhibition": "-26.8% (inactive)"},
      {"smiles": "COc1ccc(Br)cc1CN(C)CC(=O)Nc1cc([N+](=O)[O-])ccc1OC", "Potency": "16.4 µM (active)"},
      {"smiles": "CC(NC(=O)c1ccc(Cl)cc1)C(=O)N1CCCCC1", "note": "(stereo unspecified)", "activity change, negative = growth inhibition": "-9.8% (inactive)"},
      {"smiles": "CCC(=O)N1CCc2cc(Br)c(S(=O)(=O)NCCN3CCCCC3CC)cc21", "note": "(stereo unspecified)", "activity change, negative = growth inhibition": "6.25% (inactive)"},
      {"smiles": "CCOc1ccc(C(=O)Nc2cc(Cl)ccc2-n2cncn2)cc1OC", "activity change, negative = growth inhibition": "6.08% (inactive)"},
      {"smiles": "O=C(CSc1nc(C2CC2)nc2ccccc12)Nc1ccc2c(c1)OCCO2", "Potency": "20.6 µM (active)"},
      {"smiles": "CCOCCCNC(=O)C(NC(=O)Cc1c[nH]c2ccccc12)c1ccc(OC)cc1", "note": "(stereo unspecified)", "activity change, negative = growth inhibition": "-15% (inactive)"},
      {"smiles": "O=C(N=C1SC2CS(=O)(=O)CC2N1c1ccccc1)c1ccccc1", "note": "(stereo unspecified)", "activity change, negative = growth inhibition": "-18.2% (inactive)"},
      {"smiles": "Cc1ccc(CN2C(=O)SC(Nc3ccccc3)C2=O)cc1", "note": "(stereo unspecified)", "activity change, negative = growth inhibition": "-22.8% (inactive)"},
      {"smiles": "Cc1cc2cc3c(N)[nH]nc3nc2cc1C", "activity change, negative = growth inhibition": "-21.4% (inactive)"},
      {"smiles": "O=C(NC1CCN(Cc2ccccc2)CC1)c1c(F)cccc1F", "activity change, negative = growth inhibition": "-0.567% (inactive)"},
      {"smiles": "CCN=C1SC(CC(=O)Nc2ccc(C)cc2)C(=O)N1CC", "note": "(stereo unspecified)", "activity change, negative = growth inhibition": "3.16% (inactive)"},
      {"smiles": "COC(=O)c1noc(C)c1-c1ccnn1C(=O)c1ccc(Cl)cc1", "activity change, negative = growth inhibition": "3.11% (inactive)"},
      {"smiles": "COc1ccc(Cc2nnc(SC)[nH]c2=O)cc1", "activity change, negative = growth inhibition": "13.9% (inactive)"},
      {"smiles": "CCOC(=O)N/N=C/c1cccnc1", "activity change, negative = growth inhibition": "-4.41% (inactive)"},
      {"smiles": "CC(C)CN(C(=O)CSc1ncnc2sccc12)C1CCS(=O)(=O)C1", "note": "(stereo unspecified)", "activity change, negative = growth inhibition": "2.24% (inactive)"},
      {"smiles": "CCOc1ccc(C(=O)NC2CCN(CC(=O)NCc3cccs3)CC2)cc1", "activity change, negative = growth inhibition": "0.552% (inactive)"},
      {"smiles": "Cc1ccc(NC2(C#N)C(=O)Nc3ccccc32)cc1", "note": "(stereo unspecified)", "activity change, negative = growth inhibition": "-21.8% (inactive)"},
      {"smiles": "Cc1ccccc1N1CCN(CC(=O)NCc2ccc(Cl)cc2)CC1", "activity change, negative = growth inhibition": "-29% (inactive)"},
      {"smiles": "O=S(=O)(c1ccccc1)N1CCC(c2ccccc2)CC1", "activity change, negative = growth inhibition": "-16.2% (inactive)"},
      {"smiles": "COc1cc2c(=O)n(C)c3ccccc3c2cc1OC", "Potency": "11.6 µM (active)"},
      {"smiles": "COc1ccc(C(C(O)C(=O)c2c[nH]c3ccccc23)N2CCN(c3ccccc3)CC2)cc1", "note": "(stereo unspecified)", "Potency": "25.9 µM (active)"},
      {"smiles": "CCOC(=O)c1sc(=NC(=O)/C=C/c2cccs2)n(C)c1C", "activity change, negative = growth inhibition": "-22.9% (inactive)"},
      {"smiles": "CCn1ncc(C2=NOC(C(=O)N3CCN(c4ccccc4)CC3)C2)c1C", "note": "(stereo unspecified)", "activity change, negative = growth inhibition": "-21.9% (inactive)"},
      {"smiles": "COc1cc2c(cc1OC)C(c1ccccc1Br)NC(=O)C2", "note": "(stereo unspecified)", "activity change, negative = growth inhibition": "7.95% (inactive)"},
      {"smiles": "CCCC1NC(=S)NC(C)=C1C(C)=O", "note": "(stereo unspecified)", "activity change, negative = growth inhibition": "5.2% (inactive)"},
      {"smiles": "CC(=O)NCCC(=O)Nc1nc(C)c(Cc2ccc3c(c2)OCO3)s1", "activity change, negative = growth inhibition": "-21.1% (inactive)"},
      {"smiles": "CCOc1ccc(N(C)S(=O)(=O)c2cnc[nH]2)cc1", "activity change, negative = growth inhibition": "-8.49% (inactive)"},
      {"smiles": "COCCNC(=O)C1CCCN(Cc2ccccc2Cl)CC1", "note": "(stereo unspecified)", "activity change, negative = growth inhibition": "-3.91% (inactive)"},
      {"smiles": "CN(C)c1ccc(/C=N/N(Cc2ccccc2)c2ccccc2)cc1", "activity change, negative = growth inhibition": "5.64% (inactive)"},
      {"smiles": "Cc1cccc(C(=O)NNC(=O)c2cccc([N+](=O)[O-])c2)c1", "activity change, negative = growth inhibition": "5.26% (inactive)"},
      {"smiles": "C=CCNc1nc(N)c([N+](=O)[O-])c(NC2CCCCC2)n1", "activity change, negative = growth inhibition": "-13% (inactive)"},
      {"smiles": "CCOc1ccc(C(=O)Nc2ccncc2)cc1", "Potency": "18.4 µM (active)"},
      {"smiles": "COc1ccc(CNC(=O)Cn2nnc(-c3ccccc3F)n2)cc1", "activity change, negative = growth inhibition": "-18.4% (inactive)"},
      {"smiles": "COc1cc(C(=O)OCc2cc(=O)n3ccsc3n2)ccc1OC(C)C", "Potency": "20.6 µM (active)"},
      {"smiles": "COCCN1C(=O)C(=O)/C(=C(/O)c2ccc(S(=O)(=O)N3CCCCC3)cc2)C1c1ccc(OC)c(OC)c1", "note": "(stereo unspecified)", "activity change, negative = growth inhibition": "1.45% (inactive)"},
      {"smiles": "CC(OC(=O)c1c(F)cccc1F)C(=O)NCCC1=CCCCC1", "note": "(stereo unspecified)", "activity change, negative = growth inhibition": "-21.2% (inactive)"},
      {"smiles": "CCOC(=O)CCCNC(=O)COC(=O)c1cc(Br)c(Br)s1", "activity change, negative = growth inhibition": "-23.2% (inactive)"},
      {"smiles": "CCCS(=O)(=O)c1ncc(Cl)c(C(=O)Nc2scc(-c3ccccc3)c2C(=O)OCC)n1", "Potency": "3.66 µM (active)"},
      {"smiles": "COC(C[C@H](O)CC(=O)COCc1ccccc1)OC", "activity change, negative = growth inhibition": "-13.3% (inactive)"},
      {"smiles": "Cc1nc(NC(=O)CCC(=O)O)sc1C(=O)N(C)C", "activity change, negative = growth inhibition": "-11.7% (inactive)"},
      {"smiles": "C/C(O)=C\\c1nc(=O)c2c(C)cc(C)nc2n1-c1ccccc1", "activity change, negative = growth inhibition": "-18.1% (inactive)"},
      {"smiles": "Cc1nnc(N2CCCC(C(=O)NCCN(C)C)C2)c2nn(-c3ccccc3)c(C)c12", "note": "(stereo unspecified)", "activity change, negative = growth inhibition": "-18% (inactive)"},
      {"smiles": "C/C(=N/OC(=O)c1cccc(C(F)(F)F)c1)c1cnccn1", "activity change, negative = growth inhibition": "0.852% (inactive)"},
      {"smiles": "Cc1ccccc1CSc1nnc(Cn2c(=O)sc3ccccc32)n1C", "activity change, negative = growth inhibition": "-17.7% (inactive)"},
      {"smiles": "COc1ccc(C(C)C)cc1S(=O)(=O)Nc1ncn[nH]1", "activity change, negative = growth inhibition": "6.42% (inactive)"},
      {"smiles": "O=C(CCc1nc(CN2CCN(S(=O)(=O)c3ccc(F)cc3)CC2)no1)N1CCCCC1", "activity change, negative = growth inhibition": "-13.9% (inactive)"},
      {"smiles": "COc1ccc(OC)c2sc(N3CCN(C(=O)C4COc5ccccc5O4)CC3)nc12", "note": "(stereo unspecified)", "Potency": "16.4 µM (active)"},
      {"smiles": "COCCCN1C(=O)C(=O)/C(=C(/O)c2ccc3c(c2)CC(C)O3)C1c1cccnc1", "note": "(stereo unspecified)", "activity change, negative = growth inhibition": "-3.28% (inactive)"},
      {"smiles": "CCC(CC)C(=O)Nc1ccc(S(=O)(=O)Nc2nccs2)cc1", "activity change, negative = growth inhibition": "-15.6% (inactive)"},
      {"smiles": "CCCCC1S/C(=N/N=C/c2cccs2)NC1=O", "note": "(stereo unspecified)", "Potency": "18.4 µM (active)"},
      {"smiles": "CCCCNC(=O)N(O)C1N(/N=C/c2ccc(N(C)C)cc2)C(=S)SC1(C)C", "note": "(stereo unspecified)", "activity change, negative = growth inhibition": "-11% (inactive)"},
      {"smiles": "Cc1ccc(NC(=O)CSc2nnc(-c3cnccn3)n2Cc2ccco2)cc1C", "activity change, negative = growth inhibition": "-12.6% (inactive)"},
      {"smiles": "COC(=O)Cc1c(C)c2ccc(OCC(=O)NCc3ccc4c(c3)OCO4)cc2oc1=O", "activity change, negative = growth inhibition": "-22.1% (inactive)"},
      {"smiles": "Cc1ccc(CN2CCC(n3nccc3NC(=O)CCCc3ccccc3)CC2)o1", "activity change, negative = growth inhibition": "-21.2% (inactive)"},
      {"smiles": "CCN(CC)C(=O)CSc1nnc(-c2ccc(S(=O)(=O)NCc3ccccc3Cl)cc2)o1", "activity change, negative = growth inhibition": "-18.3% (inactive)"},
      {"smiles": "O=C(Nc1ccccc1)/C(=C\\c1ccco1)NC(=O)c1ccco1", "activity change, negative = growth inhibition": "-14.5% (inactive)"},
      {"smiles": "Cc1cccc(NC(=O)/C(=C\\c2ccco2)NC(=O)c2ccccc2)c1", "activity change, negative = growth inhibition": "5.21% (inactive)"},
      {"smiles": "CSc1nn(Cc2cccc(C)c2)c(N)c1S(=O)(=O)c1ccccc1", "Potency": "18.4 µM (active)"},
      {"smiles": "CC(C)(C)c1ccc(C(=O)N2CCC(c3nc(-c4ccc(S(=O)(=O)N5CCCC5)cc4)no3)CC2)cc1", "Potency": "20.6 µM (active)"},
      {"smiles": "C=CCn1c(CSc2nc3ccccc3s2)nnc1SCC(=O)NCc1ccco1", "activity change, negative = growth inhibition": "1.91% (inactive)"},
      {"smiles": "O=S(=O)(Nc1ccc(OC(F)(F)F)cc1)c1cccc2nonc12", "activity change, negative = growth inhibition": "-26.6% (inactive)"}
    ]}
  ]
}
